The results in this text go back to PubChem BioAssay AID624296 (National Center for Advancing Translational Sciences (NCATS), 2012).

Several values for one entry are separate records, joined by “and”; a condition that tells them apart may be missing. Equal values may be shown once. About 9,900 (2.8%) of roughly 350,000 compounds were called active. Roughly 15% stayed inconclusive and do not appear here. What follows is part of a selection rich in actives, with near analogues and random picks from the rest. A number with no mark means an inactive call. Calls come from the whole dose curve; as a rule, active = well fitted activation curve with a large enough effect; inconclusive = small, poorly fitted or top-dose-only effect; inactive = no such curve, though single readings can be large or run the other way.
Potency is the fitted concentration of half-maximal effect.

The test is described as follows: A quantitative high throughput screen for small molecules that induce DNA re-replication in MCF 10a normal breast cells. For activity, positive = re-replication: % of control where 0% means no effect. Note: nearly all actives have a fitted effect of over 50% in size. Particulars: MCF 10A DNA re-replication, Hoechst nuclear intensity, 48 h; series mostly up to 46.1 µM; activity, positive = re-replication: at the top concentration.
As for `CCc1ccc(C(=O)C(C)OC(=O)CN2C(=O)NC3(CCCC3)C2=O)cc1` (configuration not stated), the “activity, positive = re-replication” value is 5.71%.
Turning to `CCC(C)NC(=O)c1ccc(NC(=O)CC2SC(N3CCCCC3)=NC2=O)cc1` (configuration not stated), the “activity, positive = re-replication” value was -1.6%.
On the same count and under the same terms, the same measure for `COc1ccc(C(=O)COC(=O)c2c(C)noc2C)cc1Cl`: -7.07%.
Still for that read-out and setting: in the case of `CC1CC(C)CN(C(=O)COC(=O)c2ccc3ncsc3c2)C1` (configuration not stated) it was 1.27%; in that of `CCC1([N+](=O)[O-])COC(c2ccc(C(C)C)cc2)OC1` (configuration not stated), 1.18%.
In the case of `OCc1ccc(OCCCOc2cccc3cccnc23)cc1`, the “activity, positive = re-replication” value was -8.56%.
Consider `c1ccc(CSc2ncnc3c2sc2nc(N4CCOCC4)c4c(c23)CCCC4)cc1`, for which the “activity, positive = re-replication” value is 7.01%.
Same read-out and setting: the same measure for `CCCCn1nc(C(=O)Nc2cccc(C(=O)NC3CC3)c2)c2ccccc2c1=O`: 0.136%.
Turning to `COc1ccccc1NC(=O)C1CCCN1S(=O)(=O)c1ccc(Cl)cc1` (configuration not stated), the Potency is 18.4 µM (active).
As for `O=C1CCC/C=C\C[C@@H](CC(=O)N(CCO)Cc2ccccc2)C(=O)NCCO1`, the “activity, positive = re-replication” value is -0.188%.
Still for that read-out and setting: the same measure for `CCOC(=O)CNC(=O)N1c2ccccc2Sc2ccccc21`: -0.866%.
Regarding `COc1cc(OC)cc(-c2c(-c3ccc(F)cc3)c3cc(-c4ccc5cc[nH]c5c4)ccc3n2C)c1`, the “activity, positive = re-replication” value was 3.2%.
For the compound `CC(C)=CCc1ccc(O)c(=O)cc1C(C)C`, the Potency is 20.6 µM (active).
As to `O=c1cc(-c2ccccc2)[nH]c2cc(F)ccc12`, the Potency was 1.3 µM (active).
On to `Cc1nc2c(C(=O)NCc3ccc4c(c3)OCO4)c[nH]n2c(=O)c1Cc1ccccc1F`, for which the Potency was 7.31 µM (active).
Take `CCC1(C)Cc2c(sc3nc4n(c(=O)c23)CCCS4)CO1` (configuration not stated): the “activity, positive = re-replication” value is 9.25%.
`COc1ccc(C2C(C#N)=C(N)Oc3cc(N)ccc32)cc1OC` (configuration not stated): the Potency is 18.4 µM (active).
On the same count and under the same terms, the same measure for `O=C1/C(=C/c2ccc3c(c2)OCO3)CCC/C1=C\c1ccc2c(c1)OCO2`: 14.6 µM (active).
As for `COc1ccc(CNc2c(CO)cnc3c2cnn3C)cc1`, the Potency is 14.6 µM (active).
In the case of `Cc1ccc(C)c(C(=O)COC(=O)Cn2[nH]c(=O)c3ccccc3c2=O)c1`, the “activity, positive = re-replication” value is 5.4%.
Same read-out and setting: in the case of `OCC[C@H]1C[C@@H](O)[C@H](O)[C@@]2(OCCc3ccccc32)O1` it was -2.2%; in that of `CN1C(c2ccc(F)cc2)=CS/C1=C(/C#N)c1nnc2n1-c1ccccc1SC2`, 14.1%.
Consider `Cc1ccc2cc(/C=N/NC(=O)[C@@H]3CCCN3)c(Cl)nc2c1`, for which the “activity, positive = re-replication” value was 5.15%.
On the same count and under the same terms, in the case of `Cc1ccsc1C(=O)N/N=C/c1ccc([N+](=O)[O-])cc1` it was -0.593%.
Still for that read-out and setting: the same measure for `COc1cc(/C=N/NC(=O)Cc2ccccc2)cc(OC)c1OC`: 4.38%.
Regarding `Cc1ccc(-c2csc(NC(=O)Cn3[nH]c(=O)c4ccccc4c3=O)n2)cc1`, the Potency is 3.26 µM (active).
`S=C(Nc1ccccc1)Nc1ccc2ccccc2c1`: the “activity, positive = re-replication” value is 18.6%.
The same measure, in the same setting: in the case of `O=C(Nc1ccccc1F)c1ccc(S(=O)(=O)N2CCCCCC2)cc1` it was 6.55%.
Turning to `COc1ccccc1Cc1nc(-c2ccc(C)cc2)no1`, the Potency was 5.8 µM (active).
With `COc1cc(OC)cc(C(=O)N[C@H](C(=O)NNC(=O)c2ccc(Br)cc2)C(C)C)c1`, the “activity, positive = re-replication” value is -33.2%.
Still for that read-out and setting: the same measure for `O=C(CN1C(=O)NC2(CCCCCC2)C1=O)NCc1ccc(F)cc1`: -0.62%; for `CCN1CCN(C(=O)c2ccccc2N(C)S(=O)(=O)c2ccc(C)cc2)CC1`: -2%; for `COc1ccc2oc(N)nc2c1`: 0.24%.
Still for that read-out and setting: in the case of `O=C1CC(C(=O)O)NC(=S)N1` (configuration not stated) it was -28.6%; in that of `COC(=O)C1=C(C)N(Cc2ccccc2)C(=NCCCOC(C)C)N[C@H]1c1ccccc1`, 27.9%.
For the compound `COc1ccccc1-c1nnc(-c2ccc(F)cc2)o1`, the “activity, positive = re-replication” value is 1.49%.
In the case of `COc1ccc(/C=N/Nc2nc3ccccc3c(=O)[nH]2)cc1`, the “activity, positive = re-replication” value is 0.203%.
On the same count and under the same terms, the same measure for `COc1ccc(CNC(=O)CN2C(=O)NC3(CCCc4sccc43)C2=O)cc1` (configuration not stated): 2.5%; for `O=C(O)C1C2C=CC(O2)C1C(=O)Nc1ccccn1` (configuration not stated): -41%.
Still for that read-out and setting: the same measure for `CNS(=O)(=O)c1ccc(C(=O)NCC(=O)NCCc2ccc3c(c2)OCCO3)cc1`: 0.564%; for `CC(=O)N(O)CCCCCNC(=O)CCC(=O)N(O)CCCCCNC(=O)CCC(=O)N(O)CCCCCNC(=O)CCC(=O)O`: -0.0207%.
In the case of `CC(C)OC(=O)CN1C(=O)C(=O)c2ccccc21`, the Potency was 23.1 µM (active).
For `CCN(CC)c1ccc(/C=N/NC(=O)c2cnccn2)c(O)c1`, the Potency was 18.4 µM (active).
`Cc1ccccc1N1CCN(S(=O)(=O)c2ccc3ccccc3c2)CC1`: the “activity, positive = re-replication” value was 17.8%.
On to `COc1ccc(Nc2cc(C)nc(-n3nc(C)cc3C)n2)cc1`, for which the Potency is 2.06 µM (active).
On to `COC(=O)Nc1nc2ccc(Sc3ccccc3)cc2[nH]1`, for which the Potency was 904 nM (active) and 1.16 µM (active).
Consider `Cc1ccc(-c2noc(CC(c3ccccc3)c3ccccc3)n2)cc1`, for which the “activity, positive = re-replication” value is 19.8%.
Still for that read-out and setting: the same measure for `O=C(CN1CCC(O)(c2ccccc2)CC1)Nc1ccc2c(c1)OCCO2`: -3.64%.
On to `CN(C)c1ccc(-n2cccc2/C=C2/SC(=Nc3ccc(F)cc3)NC2=O)cc1`, for which the “activity, positive = re-replication” value is -10.2%.
For `c1cncc(-c2nnc3n2C2(CCCCC2)Cc2ccccc2-3)c1`, the “activity, positive = re-replication” value was 1.24%.
For `CC1CCN(C(=S)c2cccc([N+](=O)[O-])c2)CC1`, the “activity, positive = re-replication” value is -2.27%.
As for `CC(Oc1ccc(Br)cc1)C(=O)NC1CCCCCC1` (configuration not stated), the “activity, positive = re-replication” value was -2.6%.
